The text below walks through data of PubChem BioAssay (EPA / NIEHS).

Usually AC50 stands for the concentration at which the activity in the assay is half-maximal.

Common to all, as to conditions: mRNA level, 48 h; actives raise or lower the signal
Read-out in one test: CYP2C8 (gene 1558)
Description: LTEA_HepaRG_CYP2C8: Life Technologies and Expression Analysis (LTEA) Assay for CYP2C8 using HepaRG (AID 2283483). The method, boiled down:
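CYP2C8 expression measured by TaqMan qRT-PCR and normalized to three housekeeping genes. HepaRG cultures were treated for 48 h with an eight-point half-log series topping at 100 uM, vehicle 0.5% DMSO, duplicates; fitted both directions against DMSO.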

Read-out in the next test: CYP2C9 (gene 1559)
Description: LTEA_HepaRG_CYP2C9: Life Technologies and Expression Analysis (LTEA) Assay for CYP2C9 using HepaRG (AID 2283484). The method, boiled down:
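CYP2C9 transcript level, quantified by TaqMan qRT-PCR against three housekeeping genes, was fitted bidirectionally relative to 0.5% DMSO. HepaRG cultures were treated 48 h, in duplicate, at eight half-log concentrations topping at 100 uM.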

Read-out in a further test: CYP2E1 (gene 1571)
Description: LTEA_HepaRG_CYP2E1: Life Technologies and Expression Analysis (LTEA) Assay for CYP2E1 using HepaRG (AID 2283485). The essentials:
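Readout is qRT-PCR of CYP2E1 mRNA, normalized to three housekeeping genes and fitted bidirectionally against 0.5% DMSO. HepaRG cells were dosed 48 h at eight concentrations, highest 100 uM with half-log dilutions.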

Read-out in test [1]: Cytochrome P450 3A4 (Homo sapiens) (UniProt P08684)
The experiment in a line: LTEA_HepaRG_CYP3A4: Life Technologies and Expression Analysis (LTEA) Assay for CYP3A4 using HepaRG (AID 2283487). The method, boiled down:
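In a human hepatic line (HepaRG), duplicate wells were treated 48 h with up to 100 uM chemical in half-log dilutions. Endpoint: CYP3A4 mRNA induction or loss relative to 0.5% DMSO vehicle, by qRT-PCR.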

Read-out in test [2]: DNA damage-inducible transcript 3 (DDIT3), DDIT3 (gene 1649)
The experiment in a line: LTEA_HepaRG_DDIT3: Life Technologies and Expression Analysis (LTEA) Assay for DNA damage-inducible transcript 3 (DDIT3) using HepaRG (AID 2283488). The essentials:
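Cells are human HepaRG liver cells treated for 48 h with eight half-log concentrations up to 100 uM in 0.5% DMSO. Transcript levels come from qRT-PCR normalized to three housekeeping genes, with activity fitted in both directions relative to vehicle.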

Read-out in test [3]: Pro-epidermal growth factor (Homo sapiens) (UniProt P01133)
Description: LTEA_HepaRG_EGF: Life Technologies and Expression Analysis (LTEA) Assay for Epidermal growth factor (EGF) using HepaRG (AID 2283489). The essentials:
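qRT-PCR readout of EGF transcript after 48 h chemical exposure of HepaRG cells; eight concentrations from 100 uM down in half-log steps, duplicate wells, 0.5% DMSO vehicle. Bidirectional curve fitting against DMSO baseline.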

Read-out in test [4]: Early growth response protein 1 (EGR1) transcription factor, EGR1 (gene 1958)
The experiment in a line: LTEA_HepaRG_EGR1: Life Technologies and Expression Analysis (LTEA) Assay for Early growth response protein 1 (EGR1) transcription factor using HepaRG (AID 2283490). The method, boiled down:
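EGR1 transcript levels quantified by qRT-PCR (Fluidigm arrays) against three housekeeping genes after 48 h chemical exposure of HepaRG cells. Eight-point half-log series topping at 100 uM, 0.5% DMSO vehicle, analyzed for gain or loss.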

Read-out in test [5]: Ezrin (EZR), EZR (gene 7430)
Description: LTEA_HepaRG_EZR: Life Technologies and Expression Analysis (LTEA) Assay for Ezrin (EZR) using HepaRG (AID 2283491). The essentials: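 Gain or loss of EZR mRNA is scored relative to 0.5% DMSO in human HepaRG cultures treated 48 h with test chemicals in duplicate, eight half-log concentrations from 100 uM.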

Read-out in test [6]: Fatty Acid-Binding Protein 1 (FABP1), FABP1 (gene 2168)
Description: LTEA_HepaRG_FABP1: Life Technologies and Expression Analysis (LTEA) Assay for Fatty Acid-Binding Protein 1 (FABP1) using HepaRG (AID 2283494). The essentials: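 FABP1 expression by TaqMan qRT-PCR, normalised to three housekeeping genes, in HepaRG cells after 48 h chemical treatment. Eight-point half-log series topping at 100 uM in 0.5% DMSO, duplicates; gain or loss fitted relative to vehicle.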

Read-out in test [7]: Cytochrome P450 4A22 (Homo sapiens) (UniProt Q5TCH4)
The experiment in a line: LTEA_HepaRG_CYP4A22: Life Technologies and Expression Analysis (LTEA) Assay for Cytochrome P450 4A22 (CYP4A22) using HepaRG (AID 2283495). The method, boiled down: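 HepaRG, 48 h post-plating -> serum-free induction medium; dosed 48 h, duplicate, 8 conc. (100 uM top, half-log), 0.5% DMSO. Readout: CYP4A22 mRNA by qRT-PCR, ACTB/GAPDH/POLR2A normalization; gain/loss fit relative to DMSO.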

Read-out in test [8]: Cytochrome P450 7A1 (Homo sapiens) (UniProt P22680)
The experiment in a line: LTEA_HepaRG_CYP7A1: Life Technologies and Expression Analysis (LTEA) Assay for Cytochrome P450 7A1 (CYP7A1) using HepaRG (AID 2283496). The essentials: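 HepaRG, 48 h exposure, 8-pt half-log series from 100 uM, 0.5% DMSO vehicle, duplicates. Readout: TaqMan qRT-PCR mRNA vs three housekeeping genes; bidirectional curve fit against DMSO baseline.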

Read-out in test [9]: Glutathione S-Transferase (GSTA2), GSTA2 (gene 2939)
Description: LTEA_HepaRG_GSTA2: Life Technologies and Expression Analysis (LTEA) Assay for Glutathione S-Transferase (GSTA2) using HepaRG (AID 2283497). The method, boiled down: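 GSTA2 transcript levels came from Fluidigm TaqMan qRT-PCR normalized to three housekeeping genes, fitted in both directions against DMSO. HepaRG cultures received chemicals for 48 h in serum-free induction medium (0.5% DMSO), 8 half-log concentrations up to 100 uM, duplicate.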

Read-out in test [10]: Glutamate-cysteine ligase catalytic (GCLC), GCLC (gene 2729)
Description: LTEA_HepaRG_GCLC: Life Technologies and Expression Analysis (LTEA) Assay for Glutamate-cysteine ligase catalytic (GCLC) using HepaRG (AID 2283498). The essentials:
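Expression by TaqMan qRT-PCR, normalized to three housekeeping genes (ACTB, GAPDH, POLR2A), with up- or down-regulation fitted against DMSO. HepaRG cells dosed in duplicate for 48 h with 8 half-log concentrations up to 100 uM, vehicle 0.5% DMSO.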

Read-out in test [11]: growth arrest and DNA damage 45 (GADD45G), GADD45G (gene 10912)
Description: LTEA_HepaRG_GADD45G: Life Technologies and Expression Analysis (LTEA) Assay for growth arrest and DNA damage 45 (GADD45G) using HepaRG (AID 2283499). The method, boiled down: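 HepaRG, 48 h exposure, top 100 uM, half-log 8-point series, 0.5% DMSO vehicle, duplicates. Readout: GADD45G transcript by qRT-PCR (Fluidigm array), housekeeping-normalised (ACTB/GAPDH/POLR2A). Bidirectional curve fit vs DMSO baseline.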

Read-out in test [12]: Heat shock 70 kDa protein 1 (HSPA1A), gene 3303
Description: LTEA_HepaRG_HSPA1A: Life Technologies and Expression Analysis (LTEA) Assay for Heat shock 70 kDa protein 1 (HSPA1A) using HepaRG (AID 2283502). The method, boiled down:
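Cells were plated and cultured for 48 h, then switched to serum-free induction medium. Chemicals were added at eight half-log concentrations up to 100 uM for 48 h. RNA was then isolated and HSPA1A measured by qRT-PCR with bidirectional curve fitting against DMSO.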

Read-out in another test: CYP4A11 (gene 1579)
The experiment in a line: LTEA_HepaRG_CYP4A11: Life Technologies and Expression Analysis (LTEA) Assay for CYP4A11 using HepaRG (AID 2283486). The essentials: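 CYP4A11 transcript levels were quantified by TaqMan qRT-PCR after HepaRG human liver cells were treated for 48 hours with test chemicals (top 100 uM, half-log dilutions, 0.5% DMSO). Gain or loss of signal was fitted relative to DMSO.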

Read-out in test [13]: Cytochrome P450 3A7 (Homo sapiens) (UniProt P24462)
Description: LTEA_HepaRG_CYP3A7: Life Technologies and Expression Analysis (LTEA) Assay for CYP3A7 using HepaRG (AID 2283492). The method, boiled down:
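CYP3A7 transcript levels were read by TaqMan qRT-PCR on Fluidigm arrays after 48 h chemical exposure of human HepaRG cells, with housekeeping-gene normalisation. Eight half-log concentrations up to 100 uM in 0.5% DMSO were tested in duplicate.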

Read-out in test [14]: Glutathione S-transferase M3 (GSTM3), GSTM3 (gene 2947)
The experiment in a line: LTEA_HepaRG_GSTM3: Life Technologies and Expression Analysis (LTEA) Assay for Glutathione S-transferase M3 (GSTM3) using HepaRG (AID 2283501). The method, boiled down:
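qRT-PCR read-out of GSTM3 transcript, normalized to three housekeeping genes, from human HepaRG cells after 48 h chemical exposure. Eight-point half-log series, top 100 uM, 0.5% DMSO vehicle; gain or loss fitted relative to DMSO baseline.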

Read-out in a further test: CYP3A5 (gene 1577)
The experiment in a line: LTEA_HepaRG_CYP3A5: Life Technologies and Expression Analysis (LTEA) Assay for CYP3A5 using HepaRG (AID 2283493). The method, boiled down: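 Human HepaRG hepatic cells receive 48 h chemical treatment at eight concentrations (half-log steps from 100 uM) in 0.5% DMSO. Expression of CYP3A5 is quantified by Fluidigm qRT-PCR and normalized to three reference genes.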

Several values for one entry are separate records, joined by “and”; a condition that tells them apart may be missing. Equal values may be shown once. Where a structure was tested more than once in an assay, its records may differ in their call. Activity calls are given as the source filed them. The calls were made as follows: active = hit-call score of the fitted dose curve at least 0.9, where 1 is the maximum; inactive = score below 0.9.

Cytochrome P450 3A4 (Homo sapiens), sequence (P08684 whole entry, looked up): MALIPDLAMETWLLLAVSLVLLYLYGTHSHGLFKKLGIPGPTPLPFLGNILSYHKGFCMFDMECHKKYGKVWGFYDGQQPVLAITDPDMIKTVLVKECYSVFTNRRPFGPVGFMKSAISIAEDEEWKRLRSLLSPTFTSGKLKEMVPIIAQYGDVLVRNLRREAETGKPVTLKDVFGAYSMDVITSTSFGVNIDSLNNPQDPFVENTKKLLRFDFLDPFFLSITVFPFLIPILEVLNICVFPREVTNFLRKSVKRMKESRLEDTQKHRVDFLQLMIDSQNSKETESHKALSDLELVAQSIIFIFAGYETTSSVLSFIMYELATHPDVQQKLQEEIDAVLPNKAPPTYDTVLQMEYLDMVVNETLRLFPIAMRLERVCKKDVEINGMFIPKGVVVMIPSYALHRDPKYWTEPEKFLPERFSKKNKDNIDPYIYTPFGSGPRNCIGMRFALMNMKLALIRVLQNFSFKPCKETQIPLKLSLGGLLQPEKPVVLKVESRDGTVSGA
Cytochrome P450 3A7 (Homo sapiens), sequence (P24462 whole entry, looked up): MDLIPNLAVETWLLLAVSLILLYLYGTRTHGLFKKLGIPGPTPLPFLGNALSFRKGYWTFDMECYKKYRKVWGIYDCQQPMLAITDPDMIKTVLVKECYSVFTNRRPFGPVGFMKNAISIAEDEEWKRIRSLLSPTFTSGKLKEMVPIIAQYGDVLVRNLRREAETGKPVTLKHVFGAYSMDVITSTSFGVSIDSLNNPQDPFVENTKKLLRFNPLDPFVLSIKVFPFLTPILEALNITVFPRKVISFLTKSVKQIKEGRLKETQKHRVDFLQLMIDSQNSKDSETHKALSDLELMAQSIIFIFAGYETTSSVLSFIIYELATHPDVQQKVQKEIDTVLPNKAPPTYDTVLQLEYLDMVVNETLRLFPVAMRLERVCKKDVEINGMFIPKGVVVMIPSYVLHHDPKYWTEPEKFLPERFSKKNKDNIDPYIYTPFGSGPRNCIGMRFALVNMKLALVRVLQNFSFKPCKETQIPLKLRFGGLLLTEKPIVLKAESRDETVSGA

With `O=S(=O)(O)C(F)(F)C(F)(F)C(F)(F)C(F)(F)C(F)(F)C(F)(F)C(F)(F)C(F)(F)F`, the AC50 with CYP2C8 (gene 1558) is 88.2 µM (active) and 12.1 µM (active) and 87.9 µM (active); with CYP2C9 (gene 1559), 80.2 µM (active) and 88.7 µM (active); with CYP2E1 (gene 1571), 61.1 µM (active) [middle of 4 runs]; in test [2] it was 60.1 µM (active) [middle of 4 runs]; in test [4] it was 50 µM (active) and 7.35 µM (active); in test [5], 50 µM (active) and 14.2 µM (active). The AC50 is 94.2 µM (active) and 77 µM (active) in [6]; 89.2 µM (active) [middle of 4 runs] in test [7]; 94.4 µM (active) and 94 µM (active) and 75.4 µM (active) in [8]; 76.5 µM (active) [middle of 4 runs] in [9]; 5.76 µM (active) in test [11]; 19.9 µM (active) in [12]. The call (with CYP2C9 (gene 1559); in [1]; in test [3]; in [4]; in test [5]; in [6]) was inactive. In addition, the result in test [8], in test [10], in test [11] and in [12] was inactive.

Consider `CCOCN(C(=O)CCl)c1c(C)cccc1CC`, for which the AC50 with CYP2C8 (gene 1558) is 83.6 µM (active); in the test with CYP2C9 (gene 1559) it was 80.2 µM (active); with CYP2E1 (gene 1571) it was 81.3 µM (active); in the test with CYP4A11 (gene 1579), 83.5 µM (active); in test [13], 86.2 µM (active); in test [6], 87.7 µM (active). In addition, the AC50 in [7] is 92.5 µM (active); in test [8] it was 84.6 µM (active); in [9], 83.4 µM (active); in test [11], 77.9 µM (active). In addition, the result in [1], in test [2], in test [3], in [4], in test [5] and in [10] was inactive. Further, the molecule was classed as inactive in [14] and in test [12].

As for `COP(=S)(OC)Oc1ccc([N+](=O)[O-])cc1`, the molecule was called inactive (with CYP2C8 (gene 1558); with CYP2C9 (gene 1559); with CYP2E1 (gene 1571); in the test with CYP4A11 (gene 1579); in test [1]; in [2]). Besides, the outcome (in [3]; in [4]; in [5]; in test [13]; in the test with CYP3A5 (gene 1577); in [6]) was inactive. For the same molecule, the molecule was classed as inactive in test [7], in test [8], in test [9], in test [10] and in [12].
